Measurements: the supplement of paper PMC6555819

What follows are sequences tested on PPARg:RXRa 90nM:30nM, anti-RXR (NR concentration 90 nM, RXRa partner concentration 30 nM) (assay: PBM binding z-score (relative to random genomic background probes); higher = stronger binding; sequences stand for … in GC…GCGATTGACAGCGTAGAATGAAGG).
Procedure, shortened: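 Binding z-scores were set against random background probes. The data came from custom Agilent 4×180K protein-binding microarrays carrying double-stranded probes with 34-nt variable regions, incubated 1 h with ligand-free nuclear receptor dimers. Partner-specific antibodies detected binding, and scanned fluorescence was regression-normalized.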

Row | Sequence | PBM binding z-score
1 | CCAACTAGGTCAGAACAGGACAGTGAAGGATGAT | 2.8
2 | CATACAGGGTCAGCTAGGCCAGAGAAGGGACGGC | 1.82
3 | TGAATGACGTTATAAGATCAGGGAACGTTGCAAA | 0.526
4 | ATCTCTCGGTAACCAAGTTCAGTGAATGCCGAAC | 0.0566
5 | CCTAGCAGGCCAATCTGGGTCACCCAAGGCTTGA | 1.89
6 | GCTTGTCGATCAAGGTTAAGAAAGACTAAGCTAA | 0.112
7 | ATATGTAGGTTAAGGGTCACTCAGGTTGGTTCGC | 11.2
8 | GCTGCTAGGTTAGGTTGGTCAGCTAACGGGTACG | -0.625
9 | ATCGAAAGGTCGACGAGGTGAGTGTACACCGTTT | 2.63
10 | CAAACTAGGTCACGAAAGGTCAAGGTCGAATGAC | 8.5
11 | TAGCCTAGGTCAGATGGGGCCAGTATACGCTATA | 0.725
12 | ATCGCAAGGTCGTGAGGTGAGTATACAGAAAGGC | 0.863
13 | TAGCATAGGTCATGGGCCAGTATACCACGCGAAC | 4.24
14 | TCTGCTAGGTCAGCTGGTCAGCTAACGAGCTGCC | 1.23
15 | GCTGTTAGGTCAGGTTGGTCAGCTAACGGGTACG | 0.138
16 | TCGGCTAGGTCAGTTGGTCAGCTAACGAGCTGCC | 1.11
17 | CCCATTAGTTGACCATAAGGGCAACCGAAGCTCG | 0.346
18 | TAGCTTAGGTCATTGGGCCAGTATAGTACGCATC | 2.18
19 | CCTTACGGGGCACTGACAGGTTATAGCATTTGGA | -0.232
20 | TCGAGTAGGTTACCGATGGGGCATTCAGCTTTCT | 1.3
21 | TCTATTAGTTGATTAGGGCATCCGAAACAGCGGA | 2.78
22 | TCTGCTAGGTCGGTTGGTCAGCTAACGAGCTGCC | 0.78
